Measurements published in PubChem BioAssay AID1159580 (chemical genetic matrix, 2015).
About 2,000 (36%) of roughly 5,500 compounds were called active. Another 18% or so got no clear call; they are omitted. No stated cut-off is given here; in the data, active means normalized growth mostly below about 0.91 (no sharp cut-off); inconclusive means no clear call, values can overlap the other calls; inactive means mostly above about 0.92. The list shows a part of the results.

Assay: chemical genetic growth profiling, strain panel (AID 1159580);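 further: tested at 20 µM; growth read once vehicle control cultures reached saturation at 30 °C; 1 = growth at the plate median or of vehicle wells; lower values mean less growth of the strain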
Conditions: growth OD

Measured: normalized growth

COc1cc2c3cc1Oc1cc(ccc1O)OC1c4c(cc(OC)c(O)c4Oc4ccc(cc4)CC3N(C)CC2)CCN1C (stereo unspecified)
inactive: S. cerevisiae deletion strains, locus YAL013W, strain DEP1, hits give low values 0.992 | S. cerevisiae deletion strains, locus YBR021W, strain FUR4, hits give low values 0.971 | S. cerevisiae deletion strains, locus YBR229C, strain ROT2, hits give low values 0.993 | S. cerevisiae deletion strains, locus YCL029C, strain bik1, hits give low values 0.967 | S. cerevisiae deletion strains, locus YDL035C, strain GPR1, hits give low values 0.978 | S. cerevisiae deletion strains, locus YDL074C, strain BRE1, hits give low values 1.02 | S. cerevisiae deletion strains, locus YDL101C, strain DUN1, hits give low values 0.993 | S. cerevisiae deletion strains, locus YDL134C, strain PPH21, hits give low values 0.996 | S. cerevisiae deletion strains, locus YDL185W, strain tfp1, hits give low values 0.966 | S. cerevisiae deletion strains, locus YDL192W, strain arf1, hits give low values 0.981 | S. cerevisiae deletion strains, locus YDR101C, strain arx1, hits give low values 0.983 | S. cerevisiae deletion strains, locus YDR150W, strain NUM1, hits give low values 0.995 | S. cerevisiae deletion strains, locus YDR162C, strain NBP2, hits give low values 1.01 | S. cerevisiae deletion strains, locus YDR318W, strain mcm21, hits give low values 0.965 | S. cerevisiae deletion strains, locus YDR388W, hits give low values 0.989 | S. cerevisiae deletion strains, locus YDR502C, strain sam2, hits give low values 0.984 | S. cerevisiae deletion strains, locus YEL061C, strain CIN8, hits give low values 0.985 | S. cerevisiae deletion strains, locus YER110C, hits give low values 0.966 | S. cerevisiae deletion strains, locus YER155C, strain BEM2, hits give low values 0.999 | S. cerevisiae deletion strains, locus YER167W, strain BCK2, hits give low values 0.958 | S. cerevisiae deletion strains, locus YGL078C, strain dbp3, hits give low values 0.979 | S. cerevisiae deletion strains, locus YGL086W, strain mad1, hits give low values 0.963 | S. cerevisiae deletion strains, locus YGL248W, strain PDE1, hits give low values 0.999 | S. cerevisiae deletion strains, locus YGR078C, strain PAC10, hits give low values 1.02 | S. cerevisiae deletion strains, locus YGR135W, strain pre9, hits give low values 0.991 | S. cerevisiae deletion strains, locus YGR229C, strain SMI1, hits give low values 1.01 | S. cerevisiae deletion strains, locus YGR252W, strain gcn5, hits give low values 0.925 | S. cerevisiae deletion strains, locus YHR030C, strain SLT2, hits give low values 0.972 | S. cerevisiae deletion strains, locus YHR079C, strain IRE1 (second series), hits give low values 0.992 | S. cerevisiae deletion strains, locus YHR094C, strain hxt1, hits give low values 0.957 | S. cerevisiae deletion strains, locus YHR129C, strain ARP1, hits give low values 0.997 | S. cerevisiae deletion strains, locus YHR200W, strain rpn10, hits give low values 0.964 | S. cerevisiae deletion strains, locus YIL066C, strain RNR3, hits give low values 0.996 | S. cerevisiae deletion strains, locus YIL073C, strain SPO22, hits give low values 0.899 | S. cerevisiae deletion strains, locus YIL125W, strain kgd1, hits give low values 0.984 | S. cerevisiae deletion strains, locus YIR030C, strain dcg1, hits give low values 0.978 | S. cerevisiae deletion strains, locus YJL095W, strain BCK1, hits give low values 1.03 | S. cerevisiae deletion strains, locus YJL134W, strain LCB3, hits give low values 0.99 | S. cerevisiae deletion strains, locus YJL168C, strain set2, hits give low values 0.986 | S. cerevisiae deletion strains, locus YJL187C, strain SWE1 (second series), hits give low values 0.999 | S. cerevisiae deletion strains, locus YJR043C, strain POL32, hits give low values 0.952 | S. cerevisiae deletion strains, locus YJR075W, strain HOC1, hits give low values 1.05 | S. cerevisiae deletion strains, locus YKL009W, strain mrt4, hits give low values 0.977 | S. cerevisiae deletion strains, locus YKL068W, hits give low values 0.975 | S. cerevisiae deletion strains, locus YKL085W, strain MDH1 (second series), hits give low values 0.995 | S. cerevisiae deletion strains, locus YKL085W, strain MDH1, hits give low values 0.995 | S. cerevisiae deletion strains, locus YKL190W, strain CNB1, hits give low values 0.998 | S. cerevisiae deletion strains, locus YKR001C, strain vps1, hits give low values 0.969 | S. cerevisiae deletion strains, locus YLR039C, strain RIC1, hits give low values 0.942 | S. cerevisiae deletion strains, locus YLR058C, strain SHM2, hits give low values 0.988 | S. cerevisiae deletion strains, locus YLR102C, strain apc9, hits give low values 0.98 | S. cerevisiae deletion strains, locus YLR262C, strain YPT6, hits give low values 0.982 | S. cerevisiae deletion strains, locus YLR268W, strain sec22, hits give low values 1 | S. cerevisiae deletion strains, locus YLR330W, strain CHS5, hits give low values 0.987 | S. cerevisiae deletion strains, locus YLR342W, strain FKS1 (second series), hits give low values 0.957 | S. cerevisiae deletion strains, locus YLR371W, strain rom2, hits give low values 0.968 | S. cerevisiae deletion strains, locus YLR418C, strain cdc73, hits give low values 1.02 | S. cerevisiae deletion strains, locus YML016C, strain PPZ1, hits give low values 0.99 | S. cerevisiae deletion strains, locus YML032C, strain rad52, hits give low values 0.951 | S. cerevisiae deletion strains, locus YML124C, strain tub3, hits give low values 0.976 | S. cerevisiae deletion strains, locus YMR078C, strain ctf18, hits give low values 0.968 | S. cerevisiae deletion strains, locus YMR223W, strain ubp8, hits give low values 0.951 | S. cerevisiae deletion strains, locus YMR263W, strain SAP30, hits give low values 1.01 | S. cerevisiae deletion strains, locus YMR307W, strain GAS1, hits give low values 0.955 | S. cerevisiae deletion strains, locus YNL067W, strain RPL9B, hits give low values 1 | S. cerevisiae deletion strains, locus YNL128W, strain TEP1, hits give low values 0.99 | S. cerevisiae deletion strains, locus YNL153C, strain GIM3, hits give low values 1.02 | S. cerevisiae deletion strains, locus YNL233W, strain BNI4, hits give low values 1.02 | S. cerevisiae deletion strains, locus YNL250W, strain rad50, hits give low values 0.973 | S. cerevisiae deletion strains, locus YNL271C, strain bni1, hits give low values 0.993 | S. cerevisiae deletion strains, locus YNL298W, strain CLA4, hits give low values 0.967 | S. cerevisiae deletion strains, locus YNL307C, strain MCK1, hits give low values 0.952 | S. cerevisiae deletion strains, locus YNL322C, strain KRE1, hits give low values 0.979 | S. cerevisiae deletion strains, locus YNR052C, strain pop2, hits give low values 0.961 | S. cerevisiae deletion strains, locus YOL006C, strain TOP1, hits give low values 1.03 | S. cerevisiae deletion strains, locus YOL012C, strain htz1 1.06 | S. cerevisiae deletion strains, locus YOL147C, strain pex11, hits give low values 0.973 | S. cerevisiae deletion strains, locus YOR061W, strain CKA2, hits give low values 0.998 | S. cerevisiae deletion strains, locus YOR069W, strain VPS5, hits give low values 0.991 | S. cerevisiae deletion strains, locus YOR136W, strain idh2, hits give low values 0.96 | S. cerevisiae deletion strains, locus YOR144C, strain elg1, hits give low values 0.982 | S. cerevisiae deletion strains, locus YOR184W, strain ser1, hits give low values 0.93 | S. cerevisiae deletion strains, locus YOR316C, strain cot1, hits give low values 0.977 | S. cerevisiae deletion strains, locus YPL055C, strain LGE1, hits give low values 1 | S. cerevisiae deletion strains, locus YPL241C, strain CIN2, hits give low values 0.997 | S. cerevisiae deletion strains, locus YPR119W, strain clb2, hits give low values 0.989 | S. cerevisiae deletion strains, locus YPR141C, strain kar3, hits give low values 0.99 | S. cerevisiae deletion strains, locus YPR163C, strain tif3, hits give low values 0.96 | S. cerevisiae deletion strains, locus YPR167C, strain met16, hits give low values 0.98 | S. cerevisiae deletion strains, strain wtn01, hits give low values 1.01 | S. cerevisiae strains, strain wild type, hits give low values 0.989
